This is a sample that favours compounds with a hit; in the whole collection about 2.1% have one here.
aSyn 5UTR inh: MLPCN primary screen, SNCA 5' untranslated region | alpha-synuclein 5'UTR reporter, inhibitor activity | actives 0.82% (n = 300,000) | AID 1813, 2009 | inhibition, % (tested at 7.5 µM); in the data active means inhibition above about 60%;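 further: H4 neuroglioblastoma cells stably carrying SNCA 5'UTR luciferase fusion; 0% = DMSO wells and 100% = positive control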
Wee1 degr inh: Wee1 degradation inhibitors, primary screen, cell-based, HeLa, Wee1K328M-luciferase, luminescence; AID 1321, 2008; actives 1.2% (n = 220,000); reporter increase, % at 5 µM; HeLa Luc-Wee1K328M stability; 100% = proteasome inhibitor MG132 effect;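 active means activation above the mean of all tested compounds plus 3 SD, set per screening run, cut at about 8.8% in these data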;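 further: cells exposed to compound for 20 h before luminescence read; 0% = DMSO alone and 100% = MG132 at 30 µM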
Target sequence (P30291 whole entry K328M): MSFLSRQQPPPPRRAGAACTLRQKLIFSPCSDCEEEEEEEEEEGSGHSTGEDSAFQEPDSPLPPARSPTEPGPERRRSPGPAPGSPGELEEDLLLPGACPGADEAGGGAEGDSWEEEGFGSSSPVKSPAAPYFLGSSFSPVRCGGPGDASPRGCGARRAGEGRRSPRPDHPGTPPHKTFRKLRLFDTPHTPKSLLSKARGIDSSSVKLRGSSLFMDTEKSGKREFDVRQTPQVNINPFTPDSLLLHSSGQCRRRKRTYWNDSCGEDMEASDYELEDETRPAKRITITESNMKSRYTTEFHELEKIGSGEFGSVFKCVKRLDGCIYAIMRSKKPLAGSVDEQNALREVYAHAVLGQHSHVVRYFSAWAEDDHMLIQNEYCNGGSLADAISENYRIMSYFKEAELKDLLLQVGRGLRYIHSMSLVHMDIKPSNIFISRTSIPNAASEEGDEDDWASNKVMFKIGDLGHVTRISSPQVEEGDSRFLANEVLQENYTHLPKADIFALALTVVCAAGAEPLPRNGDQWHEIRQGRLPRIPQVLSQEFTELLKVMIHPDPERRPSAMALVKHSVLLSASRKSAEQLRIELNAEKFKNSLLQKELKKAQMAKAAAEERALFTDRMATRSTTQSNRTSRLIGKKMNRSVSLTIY
Platelet DG rel: inhibitors of platelet dense granule secretion, primary screen, cell-based, MLPCN, human platelets; actives 0.22% (n = 300,000); human platelet-rich plasma, SFLLRN dense granule ATP release, luminescence; AID 1663, 2009; inhibition, %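 (compounds screened at 7.5 µM in platelet-rich plasma)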;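 active means mean replicate score, as percent of positive control, at or above 50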
HIF activator: HIF pathway transcriptional activators, primary screen, cell-based, U2OS HRE-luciferase, luminescence; U2OS HRE-luciferase reporter; normalized: DMSO 0%, desferrioxamine 100%; activation, % at 7.5 µM (by protocol); actives 0.32% (n = 300,000);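 active means mean activation of at least 10% of the iron chelator positive control signal, with at least half of replicates also reaching 10%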
KLF5 inhibitor: KLF5 expression inhibitors, primary screen, DLD-1 cells, luminescence; DLD-1 KLF5 promoter-luciferase reporter; inhibition, % at 5 µM; actives 0.23% (n = 290,000); AID 1700, 2009;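 active means inhibition above a per-plate limit of that plate's mean compound inhibition plus 3 SD, cut at about 60% in these data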;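 further: 0% = DMSO wells and 100% = LY294002 at 200 µM; higher means less KLF5 promoter-driven luciferase light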
* marks the source's active call; other numbers are inactive results; ? = inconclusive; · = not tested or not shown.

SMILES	aSyn 5UTR inh	Wee1 degr inh	Platelet DG rel	HIF activator	KLF5 inhibitor
Cn1nc(C(=O)NCCCN2CCCCC2)c2c1-c1ccccc1S(=O)(=O)C2	-5	·	-3	19*	-34
Cc1ccc(NC(=O)Cn2nnc3ccccc32)cc1	-176	10*	-4	3	-103
C/C(=N/NC(=O)c1ccc(Br)o1)c1cccc(NC(=O)c2ccc(F)cc2)c1	-55	·	15	2	-46
CCOCCCNC(=O)c1ccc(Cn2c(=S)[nH]c3c([nH]c4ccc(OC)cc43)c2=O)cc1	25	3	2	1	-21
COc1ccc(OCC(O)CNC(C)c2ccccc2)cc1 (centres undefined)	13	·	9	0	-12
Cc1cc(NC(=O)CSc2nc(-c3ccco3)cc(C(F)(F)F)n2)no1	69*	6	-3	0	39
CCOC(=O)c1sc(N2C(=O)C(O)=C(C(=O)c3ccc(C)o3)C2c2ccc(OC)c(OC)c2)nc1C (centres undefined)	12	·	-3	1	-28
O=C(N=Nc1c(O)[nH]c2ccccc12)c1cccc(S(=O)(=O)Nc2ccccc2Cl)c1	-30	6	-3	0	-19
O=C(O)c1ccc(-c2noc(-c3ccccc3F)n2)cc1	-58	·	69*	-2	·
CCOc1ccc(-c2c(C(=O)N/N=C/c3cccnc3)nnn2-c2nonc2N)cc1	12	·	4	25*	-27
O=C(CSc1nnc(NC(=O)Cc2ccc(F)cc2)s1)NCc1ccco1	-6	10*	0	0	-30
Cc1cc(C)c(S(=O)(=O)NCC(=O)NCc2cc(=O)n(C)c(=O)n2C)c(C)c1	1	·	-5	0	-22
COc1ccc(C(CCNC(C)c2ccccc2)C(C)C)cc1 (centres undefined)	25	2	0	-1	-10
O=C1/C(=C/c2ccc([N+](=O)[O-])cc2)CCc2ccccc21	-51	8	50*	1	-35
O=C(N/N=C/c1ccc2ncccc2c1)c1cccc([N+](=O)[O-])c1	-20	·	3	1	-32
COC(=O)CSc1nnc(CNS(=O)(=O)c2ccc(C)cc2)n1C	16	-2	1	0	-50
O=C(CN1C(=O)c2ccccc2S1(=O)=O)Nc1ccc(S(=O)(=O)N2CCCCC2)cc1	-3	9.1*	2	0	-10
OC1(c2ccc(Cl)cc2)CCN(Cc2cn[nH]c2-c2ccccc2)CC1	70*	2	-1	0	-6
COc1ccc(C(=O)O/N=C(\C)c2ccccc2)cc1	-21	1	65*	1	-28
CC(C)(C)c1cc2nc3c(c(=O)n2[nH]1)CN(Cc1ccccc1)C3=O	-6	3	-22	0	6
COc1ccccc1NS(=O)(=O)c1cccc(NC(=O)NCCCl)c1	-5	11*	3	0	-20
Cc1ccc(-c2nc(C(Cl)Cl)c3ccccc3n2)cc1	93*	-3	4	3	16
CCCOc1ccc(/C=N\NC(=O)CCc2n[nH]c(=O)[nH]c2=O)cc1OC	4	9.6*	8	0	-34
COc1cccc(C(=O)Oc2c(CN3CCOCC3)cc(Cl)c3cccnc23)c1	89*	-1	-2	0	-11
COc1ccc(O)c(C(=O)CC(=O)c2ccc(F)cc2)c1	73*	-5	-1	0	-121
SMILES	aSyn 5UTR inh	Wee1 degr inh	Platelet DG rel	HIF activator	KLF5 inhibitor
O=C(Nc1nnc(C2CC2)o1)c1ccc(S(=O)(=O)N2CCCc3ccccc32)cc1	63*	·	19	0	·
COc1ccc(C(=O)Nc2nnc(SCC(=O)NCc3ccco3)s2)c(OC)c1	41	·	-4	-2	3
O=C1CCCC(=O)C1CS(=O)(=O)c1ccccc1	-16	4	-1	0	-5
CCOc1c(N2CC(C)OC(C)C2)c(=O)c1=O (centres undefined)	27	9.4*	-1	-1	-34
CC/C(=N\NS(=O)(=O)c1ccc(C)cc1)c1ccco1	-8	·	-4	2	2
C#Cc1ccc([C@@H]2C=C(C(=O)OCC=C)O[C@H](OCCCCO)C2)cc1	18	2	-1	-3	3
COc1ccc(C(=O)O/N=C(/c2ccccc2)c2ccncc2)cc1	-72	-1	12	7	-47
Cc1ccc(CSc2nnc(SCC(=O)N/N=C/c3ccccc3OCC(=O)O)s2)cc1	62*	-2	-4	-1	-9
COc1cc(NC(=S)NCCCN2CCOCC2)cc(OC)c1	-2	9.6*	-13	0	-44
CC(C)N1CCN(CC#Cc2ccccc2)CC1CCO (centres undefined)	-2	0	4	0	5
S=C(Nc1ccccc1)Nc1ccc(OCc2ccc(Cl)cc2Cl)cc1	96*	-1	3	-6	27
COc1cccc(-c2nn(-c3ccccc3)cc2C(=O)O)c1	14	-1	62*	0	-17
O=C(CN(C(=O)CCC(=O)Nc1nccs1)c1ccccc1F)NCc1ccccc1	15	·	2	-1	0
COc1ccc(CN2CCc3c([nH]c4ccccc34)C2)c(OC)c1C	12	·	7	-1	-31
O=c1c(C/C=C/c2ccccc2)c(O)ccn1Cc1cccc(Cl)c1	21	11*	28	-1	-15
COc1ccc(CN2CCNC(=O)C2CC(=O)NCc2csc(C)n2)c(F)c1 (centres undefined)	-2	·	-8	0	-10
Cc1cc(Br)ccc1SCC(=O)OCC(=O)NC1CC1	1	10*	11	0	-34
CCOC(=O)c1cc2c(ccn2C)n1CC(=O)N1C(C)CCCC1C (centres undefined)	-5	-3	-4	0	-17
O=C1CCCN1C(=O)COc1ccccc1[N+](=O)[O-]	10	·	3	0	·
O=C(NNc1cccc(Cl)c1)c1cccnc1Cl	2	9.4*	-3	0	-27
CC(=O)NC1(C(F)(F)F)NC(=O)N(CCc2ccccc2)C1=O (centres undefined)	1	·	3	2	4
CN(C)c1ccc(CNC(=O)CCS(=O)(=O)c2ccc3c(c2)oc(=O)n3C)cc1	5	·	0	33*	-25
COCCNC(=O)C(=O)NCC1OCCN1S(=O)(=O)c1cc(F)ccc1F (centres undefined)	29	·	-4	17*	-2
O=S(=O)(c1ccccc1)N1N=C(c2ccccc2)CC1c1ccccc1F (centres undefined)	-1	·	-2	0	-12
COc1ccc2[nH]c3c(NCCC4=CCCCC4)ncnc3c2c1	-195	2	-5	3	-137
Cc1ccc(-c2cc3c(N=O)c4ccccc4c-3n[nH]2)cc1	92*	-3	?	-3	-17
O=C(CN(C(=O)CCC(=O)Nc1nccs1)c1ccc2c(c1)OCO2)NCc1ccccc1	-5	·	-3	0	-9
O=C(N/N=C/c1cc(Cl)ccc1O)C(=O)Nc1ccccc1OC(F)(F)C(F)F	·	-2	·	·	-6

High-throughput results deposited in PubChem by several laboratories.
